# Screening data (PubChem BioAssay)
# HepG2 viability = HepG2 cytotoxicity, counter-screen for TGF-b inhibitors; actives 0.76% (n = 410,000); Potency, µM (highest dose often 46.1 µM), inactives show at the highest dose activity change, negative = cytotoxicity, hits mostly cytotoxic; HepG2 CAGA-GFP viability, ATP luminescence, 18 h; AID 588856
#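 CellTiter-Glo luminescence gave cytotoxicity after 18 hours at 37 degrees C. The cells were HepG2 CAGA-GFP in 1% FBS DMEM, stimulated with 500 pg/mL TGF-beta after compound addition. %Activity was normalised to no-cell wells (complete cell-killing) and DMSO (no toxicity), and curves were fitted and classified.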
# TGFb SMAD3 inh = inhibitors of TGF-b signaling | Potency, µM (top dose mostly 46.1 µM), for the others: top-dose activity, negative = inhibition, actives largely listed as inhibitors | actives 1.2% (n = 410,000) | HepG2 CAGA-GFP TGF-b/SMAD3 reporter, GFP fluorescence, 18 h; TGF-beta stimulated, 500 pg/mL final; also: % is scaled to controls: 0 for no effect and ±100 for the full control effect; nearly all actives have a fitted effect of over 65% in size
#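 Using HEPG2 CAGA-GFP reporter cells at 1000 cells/well, we pinned test compounds, stimulated with recombinant TGF-beta (500 pg/mL final) and measured total well GFP after 18 h.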
# HT1080 IDH1KD tx = kills HT-1080 cells with IDH1 knockdown | HT-1080 IDH1 knockdown viability, ATP luminescence, 48 h | Potency, µM (series often up to 46.1 µM), inactives show at the highest dose activity, negative = toxicity, usual class: cytotoxic | actives 2% (n = 360,000) | AID 686971;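 also: 0% = DMSO wells and -100% = cell-free medium wells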
#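 HT-1080-IDH1KD cells (IDH1 knocked down), 750/well in RPMI with 5% FBS, treated with compound 48 h at 37 degrees C. Viability by CellTiter-Glo luminescence, normalised to DMSO and no-cell wells; concentration-response curves classed.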
# TDP1 cell CPT = growth inhibition of DT40 Tdp1-/-;hTDP1 cells with camptothecin (screen for TDP1 inhibitors) | AID 686979 | actives 12% (n = 420,000) | Potency, µM (top dose mostly 46.2 µM), for the others: at the highest dose activity change, negative = growth inhibition, usual class: inhibitors | chicken DT40 Tdp1-/-;hTDP1 cells + 20 nM CPT, ATP luminescence, 48 h; also: % is scaled to controls: 0 for no effect and ±100 for the full control effect; nearly all actives have a fitted effect of over 55% in size
#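 Chicken DT40 Tdp1-/- cells stably complemented with human TDP1 were seeded at 400 cells/well in medium containing 20 nM camptothecin, exposed to pin-transferred compounds, and grown at 37 °C for at least 48 hr. Viability was read as ATP luminescence.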
# HT1080-NT tox = kills 2HG-producing HT-1080-NT fibrosarcoma cells; HT-1080-NT fibrosarcoma viability, CellTiter-Glo ATP luminescence, 48 h; Potency, µM (series often up to 46.1 µM), for the others: at the highest dose activity, negative = less viability, actives largely listed as cytotoxic; actives 1.6% (n = 360,000); AID 686970;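 also: NT is the 2HG producing partner of a matched IDH1 knockdown line; 0% = DMSO-treated cells and -100% = media-only wells without cells; nearly all actives have a fitted effect of over 55% in size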
#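 Viability by CellTiter-Glo luminescence after 48 h compound exposure at 37C of HT-1080-NT cells (750/well, RPMI, 5% FBS). % activity scaled between DMSO wells and medium-only wells, then curve-fitted and categorized by curve class.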
# TDP1 cell noCPT = qHTS for Inhibitors of human tyrosyl-DNA phosphodiesterase 1 (TDP1): qHTS in cells in absence of CPT; DT40 Tdp1-/- hTDP1 cells, no CPT, ATP luminescence, 48 h; AID 686978, 2013; actives 15% (n = 420,000); Potency, µM (series often up to 46.2 µM), for inactives: at the highest dose activity change, negative = growth inhibition, hits mostly inhibitors; also: % is scaled to controls: 0 for no effect and ±100 for the full control effect; nearly all actives have a fitted effect of over 55% in size
#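 Growth kinetics read by CellTiter-Glo luminescence after ≥48 hr at 37 °C. Cells: DT40 Tdp1-/- stably carrying human TDP1, 400 per well, compound exposure in the absence of CPT (DMSO vehicle).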
# Numbers without * were called inactive; ? = inconclusive; · = no result given. Shown are actives, neighbours in structure and some others; about 17% of the full set was active somewhere. Calls follow the shape of the dose curve; as a rule, active = well fitted curve in the direction sought with a large enough effect; inconclusive = small, poorly fitted or top-dose-only effect, or another doubt; inactive = no such curve, though single readings can be large; an effect the other way counts as inactive or inconclusive. Potency is read from the fitted curve at half-maximal effect.
SMILES,HepG2 viability,TGFb SMAD3 inh,HT1080 IDH1KD tx,TDP1 cell CPT,HT1080-NT tox,TDP1 cell noCPT
Cc1ccccc1NC(=O)CN(C)S(=O)(=O)c1cccc2nsnc12,-11.1%,0.0%,·,-6.1%,·,-26.2%
CCOc1ccc(C2C(C(=O)c3cccs3)=C(O)C(=O)N2Cc2cccnc2)cc1OC (stereo not drawn),-3.4%,6.4%,10.3%,15.6%,11.6%,-15.8%
CCOc1ccc(NC(=O)C(=O)NCCc2csc(-c3ccc(F)cc3)n2)cc1,7.7%,8.4%,·,-22.0%,·,9.0%
CCOC(=O)c1c(C)[nH]c(C(=O)CN(C)CC(=O)Nc2ccccc2Cl)c1C,-13.2%,-12.1%,-8.5%,?,-6.7%,20.6µM*
COc1ccc(CN2C(=O)c3cccnc3C2=O)cc1S(=O)(=O)NC(C)C,-0.3%,-6.3%,13.0%,-4.5%,13.9%,15.6%
COc1ccc(CN2C(=O)NC3(CCCCCC3)C2=O)cc1F,18.1%,-6.3%,8.2%,16.4µM*,10.1%,14.6µM*
CCN1CCN(Cc2ccc(NC(=O)c3cc(NC(=O)c4cc(C)on4)cc(OC)c3)cc2C(F)(F)F)CC1,-36.7%,?,?,14.6µM*,?,16.4µM*
O=C(NC1CCCCC1)C(c1ccc(F)cc1)N(Cc1ccccc1)C(=O)CN1C(=O)c2ccccc2S1(=O)=O (stereo not drawn),6.4%,2.3%,-0.5%,20.6µM*,12.4%,20.6µM*
Cc1ccc(C(=O)c2coc3ccc(O)c(CN4CCN(C)CC4)c23)cc1,-31.4%,?,-17.5%,13µM*,-6.2%,18.4µM*
O=C(OCc1nnc(-c2ccc(Cl)cc2)o1)c1ccc(O)cc1,4.8%,-3.0%,-18.1%,7.5%,21.2%,-15.3%
COc1cccc(NC(=O)Nc2nnc(-c3ccccc3SCc3ccccc3)s2)c1,1.2%,7.4%,?,?,?,?
O=C(NC1CCCC1)C1c2ccccc2OCC(=O)N1C1CC1 (stereo not drawn),·,·,12.2%,8.8%,17.3%,-8.2%
COc1cc(/C=N\Nc2ccc([N+](=O)[O-])cc2)ccc1OCC(=O)Nc1ccc(C)c(C)c1,3.6%,111.1%,4.2%,?,-1.4%,18.4µM*
COc1ccccc1NC(=O)c1cc(S(=O)(=O)NCCC2=CCCCC2)ccc1F,-3.4%,?,·,23.1µM*,·,?
COc1ccccc1N/C(=N/S(=O)(=O)c1ccc(C)cc1)c1ccccc1,51.0%,21.6%,-0.1%,?,2.3%,18.4µM*
CCOC(=O)c1sc(N(Cc2ccccc2)C(=O)COC(=O)c2ccc(O)cc2)nc1C,-96.5%,12.6µM*,-21.1%,9.2µM*,-18.8%,5.8µM*
O=C(NC1CCN(Cc2cccc([N+](=O)[O-])c2)CC1)c1ccccc1,-13.4%,-2.9%,-7.0%,-17.7%,0.5%,-7.4%
COc1cc(/C=C2\SC(=Nc3cccnc3)NC2=O)cc(OC)c1OC,-1.5%,2.2%,0.4%,?,0.3%,?
Cc1ccc(C)c(S(=O)(=O)N/N=C/c2ccc(N3CCOCC3)cc2)c1,16.0%,-1.1%,12.6%,?,2.7%,?
CC1=C(C(=O)Nc2ccccc2)C(c2cccs2)n2nc(SCc3ccccc3)nc2N1 (stereo not drawn),-1.4%,-3.2%,·,-19.2%,·,?
O=C(Nc1ccc2ccccc2c1)c1nc(S(=O)(=O)Cc2ccccc2F)ncc1Cl,-61.5%,?,·,0.708µM*,·,1.26µM*
